Measurements: PubChem BioAssay (NCATS)
Inconclusive results are not listed. Activity calls are given as the source filed them. Unless noted, the call rests on the fitted dose curve.

Tests used:
[1] = Natriuretic polypeptide receptor (hNpr1) antagonism - Pilot counterscreen GloSensor control cell line (AID 1347045); further: series mostly up to about 38 µM
Summary of the method: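 The SNP-driven cGMP luminescence signal (50 uM, 20 min, room temperature) was measured in GloSensor HEK293 control cells. Compounds were tested as a LOPAC titration series and preincubated for 30-50 min.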

[2] = target: Atrial natriuretic peptide receptor 1 (Homo sapiens) (UniProt P16066); assay: Natriuretic polypeptide receptor (hNpr1) antagonism - Pilot screen (AID 1347049);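 further: HEK293 cells with hNpr1 and GloSensor cGMP luciferase stimulated by 0.1 nM hNppA; agonist-evoked cGMP luminescence read 20 min after hNppA addition; series mostly up to about 58 µM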
Chain of Atrial natriuretic peptide receptor 1 (Homo sapiens) (P16066 whole entry, looked up): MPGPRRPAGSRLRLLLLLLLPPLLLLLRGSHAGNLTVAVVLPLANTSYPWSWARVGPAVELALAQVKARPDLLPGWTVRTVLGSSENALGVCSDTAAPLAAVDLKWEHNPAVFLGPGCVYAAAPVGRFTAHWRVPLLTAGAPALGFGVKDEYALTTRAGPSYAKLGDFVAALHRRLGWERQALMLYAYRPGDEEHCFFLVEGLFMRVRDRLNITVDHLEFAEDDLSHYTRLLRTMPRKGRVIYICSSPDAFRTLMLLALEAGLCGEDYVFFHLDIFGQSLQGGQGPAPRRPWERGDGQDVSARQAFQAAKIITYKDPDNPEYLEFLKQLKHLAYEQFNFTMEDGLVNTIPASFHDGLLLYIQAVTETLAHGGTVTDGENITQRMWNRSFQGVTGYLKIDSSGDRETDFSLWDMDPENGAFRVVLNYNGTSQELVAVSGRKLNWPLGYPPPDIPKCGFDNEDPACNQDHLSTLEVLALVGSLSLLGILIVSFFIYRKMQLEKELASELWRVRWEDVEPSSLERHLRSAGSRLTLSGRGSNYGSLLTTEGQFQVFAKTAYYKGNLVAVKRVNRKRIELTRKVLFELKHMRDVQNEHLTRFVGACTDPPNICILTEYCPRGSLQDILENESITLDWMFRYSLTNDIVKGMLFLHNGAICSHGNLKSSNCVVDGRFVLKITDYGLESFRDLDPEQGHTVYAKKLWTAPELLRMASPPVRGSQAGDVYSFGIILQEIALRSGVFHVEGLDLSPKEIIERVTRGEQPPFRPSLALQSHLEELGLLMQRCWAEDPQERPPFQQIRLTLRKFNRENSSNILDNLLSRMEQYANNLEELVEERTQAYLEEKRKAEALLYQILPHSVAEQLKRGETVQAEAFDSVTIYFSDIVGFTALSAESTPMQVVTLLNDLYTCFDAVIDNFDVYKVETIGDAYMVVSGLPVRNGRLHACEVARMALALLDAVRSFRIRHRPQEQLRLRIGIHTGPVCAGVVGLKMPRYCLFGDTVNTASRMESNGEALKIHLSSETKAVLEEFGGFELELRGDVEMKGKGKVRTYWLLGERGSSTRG
Summary of the method: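 Receptor antagonism read as cGMP-dependent luminescence in hNpr1/pGS-40F HEK293 cells: pre-read after 30 min compound exposure, post-read 20 min after hNppA agonist at 0.1 nM final, all at room temperature, protected from light; A-71915 titration as control.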

[3] = target: Atrial natriuretic peptide receptor 2 (Homo sapiens) (UniProt P20594); assay: Natriuretic polypeptide receptor (hNpr2) antagonism - Pilot subtype selectivity assay (AID 1347050)
Chain of Atrial natriuretic peptide receptor 2 (Homo sapiens) (P20594 whole entry, looked up): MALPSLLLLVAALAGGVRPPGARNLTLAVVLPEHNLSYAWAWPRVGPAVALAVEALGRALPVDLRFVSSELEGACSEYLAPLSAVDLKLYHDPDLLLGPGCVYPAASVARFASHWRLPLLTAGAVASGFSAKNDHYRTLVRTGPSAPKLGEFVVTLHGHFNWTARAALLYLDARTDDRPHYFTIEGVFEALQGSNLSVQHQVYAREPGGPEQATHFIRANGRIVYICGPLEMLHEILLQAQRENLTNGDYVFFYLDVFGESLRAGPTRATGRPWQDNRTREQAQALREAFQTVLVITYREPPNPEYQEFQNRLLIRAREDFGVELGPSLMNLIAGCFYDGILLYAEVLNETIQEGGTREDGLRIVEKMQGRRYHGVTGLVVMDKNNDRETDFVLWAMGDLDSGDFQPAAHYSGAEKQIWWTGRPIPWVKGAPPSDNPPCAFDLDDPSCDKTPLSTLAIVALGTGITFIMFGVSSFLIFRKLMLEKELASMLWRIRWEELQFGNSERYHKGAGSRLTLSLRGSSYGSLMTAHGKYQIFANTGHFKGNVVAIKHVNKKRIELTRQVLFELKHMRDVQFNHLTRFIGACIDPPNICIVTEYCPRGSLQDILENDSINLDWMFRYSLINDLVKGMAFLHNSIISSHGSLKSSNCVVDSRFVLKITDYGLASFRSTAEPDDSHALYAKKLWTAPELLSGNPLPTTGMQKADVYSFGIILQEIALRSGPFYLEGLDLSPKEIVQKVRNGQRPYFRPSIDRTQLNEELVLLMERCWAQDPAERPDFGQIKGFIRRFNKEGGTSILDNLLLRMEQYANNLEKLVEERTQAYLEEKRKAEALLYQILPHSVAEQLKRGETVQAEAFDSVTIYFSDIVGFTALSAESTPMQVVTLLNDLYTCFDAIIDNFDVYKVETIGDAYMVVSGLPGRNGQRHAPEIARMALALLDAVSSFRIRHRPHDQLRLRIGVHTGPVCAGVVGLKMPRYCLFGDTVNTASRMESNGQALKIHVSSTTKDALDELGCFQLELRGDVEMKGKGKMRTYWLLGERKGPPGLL
Summary of the method: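 Antagonist mode: compounds (LOPAC1280, seven 1:5 dilutions) added 30 min before 1 nM hNppC stimulation of hNpr2-HEK293 cGMP-sensor cells; luminescence read before and 20 min after agonist at ambient temperature.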

[4] = NS1 protein of Zika virus - qHTS assay to identify small molecule inhibitors in human HEK 293 cells (AID 1347053; active means well fitted curve in the direction sought with a large enough effect; an effect the other way counts as inactive or inconclusive; further: series mostly up to about 46 µM; nearly all actives have a fitted effect of over 55% in size)
Summary of the method: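 Read-out is a two-antibody TR-FRET for ZIKV NS1, normalized between uninfected cells and infected cells. Compound added 1 h before MR766 infection at MOI 0.5; human HEK 293 cells incubated 24 h, 37 C.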

[5] = target: T1, Tyrosine-protein phosphatase non-receptor type substrate 1 (Homo sapiens) + Leukocyte surface antigen CD47 (Homo sapiens) (UniProt P78324+Q08722); assay: CD47-SIRPalpha protein protein interaction - LANCE assay qHTS validation (AID 1347057; active means well fitted curve in the direction sought with a large enough effect in the signal ratio, with a control signal flat, not every such curve was filed as active; the % refers to the signal ratio; further: series mostly up to about 38 µM)
T1 sequence (P78324 whole entry, looked up, the tested form may be a part): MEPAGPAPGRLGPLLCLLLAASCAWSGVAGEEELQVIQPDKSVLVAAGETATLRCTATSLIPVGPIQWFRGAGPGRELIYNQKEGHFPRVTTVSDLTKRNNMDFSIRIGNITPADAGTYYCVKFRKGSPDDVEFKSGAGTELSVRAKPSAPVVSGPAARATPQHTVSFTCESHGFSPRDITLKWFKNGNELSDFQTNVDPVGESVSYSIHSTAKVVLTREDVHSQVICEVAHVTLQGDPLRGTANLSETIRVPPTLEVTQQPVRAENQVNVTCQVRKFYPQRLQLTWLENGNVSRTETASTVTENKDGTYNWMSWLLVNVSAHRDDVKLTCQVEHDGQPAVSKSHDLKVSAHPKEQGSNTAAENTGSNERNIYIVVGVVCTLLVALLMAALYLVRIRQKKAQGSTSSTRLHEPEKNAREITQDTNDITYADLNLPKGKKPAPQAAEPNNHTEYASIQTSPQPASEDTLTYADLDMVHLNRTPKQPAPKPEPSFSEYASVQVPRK
T1 sequence (Q08722 whole entry, looked up, the tested form may be a part): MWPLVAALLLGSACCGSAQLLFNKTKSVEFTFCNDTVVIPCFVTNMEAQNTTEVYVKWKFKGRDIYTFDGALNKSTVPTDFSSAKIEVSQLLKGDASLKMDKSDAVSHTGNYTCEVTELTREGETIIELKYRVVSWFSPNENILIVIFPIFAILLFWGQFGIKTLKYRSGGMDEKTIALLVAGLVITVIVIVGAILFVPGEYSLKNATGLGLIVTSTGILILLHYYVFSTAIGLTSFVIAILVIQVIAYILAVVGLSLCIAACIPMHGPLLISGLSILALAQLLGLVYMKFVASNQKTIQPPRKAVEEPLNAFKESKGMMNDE
Summary of the method: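 Inhibition of soluble CD47/SIRPalpha ectodomain association by titrated compounds, measured as 665/615 nm time-resolved FRET ratio after sequential 30 min room-temperature incubations.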

[6] = target: T1, Tyrosine-protein phosphatase non-receptor type substrate 1 (Homo sapiens) + Leukocyte surface antigen CD47 (Homo sapiens); assay: CD47-SIRPalpha protein protein interaction - HTRF assay qHTS validation (AID 1347058; active means well fitted curve in the direction sought with a large enough effect in the signal ratio, not every such curve was filed as active; the % refers to the signal ratio; further: series mostly up to about 38 µM)
Summary of the method: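 Soluble extracellular domains (6His-CD47, Avi-tag-biotinylated SIRPalpha) in PBS pH 7.4 with 0.05% IGEPAL CA-630. Compounds were preincubated 30 min at RT with CD47 and anti-His-Eu, then SIRPalpha and SAV-XL665 were added. TR-FRET 665/615 ratio.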

[7] = target: T1, Tyrosine-protein phosphatase non-receptor type substrate 1 (Homo sapiens) + Leukocyte surface antigen CD47 (Homo sapiens); assay: CD47-SIRPalpha protein protein interaction - Alpha assay qHTS validation (AID 1347059; active means well fitted curve in the direction sought with a large enough effect; an effect the other way counts as inactive or inconclusive;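 further: bead proximity luminescence from CD47 binding SIRPalpha after compound preincubation with SIRPalpha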)
Summary of the method: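 AlphaScreen signal between CD47-His (12.5 nM) and biotin-SIRPalpha (25 nM) soluble extracellular domains, bead-captured via Ni-NTA and streptavidin. Compounds, in 7-point titrations, met SIRPalpha 30 min before CD47; PBS pH 7.4 with 0.05% IGEPAL.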

Measured: Potency

CCCN1CCC[C@@H](c2cccc(O)c2)C1
inactive: all assays above

CCCN(CCC)[C@H]1CCc2c(F)ccc(O)c2C1
inactive: all assays above

c1ccc2c(N3CCNCC3)cccc2c1
inactive: all assays above

N=C(N)c1ccc(CS(=O)(=O)F)cc1
inactive: all assays above

CC(N)c1cccc(Cl)c1Cl (stereo not drawn)
inactive: all assays above

CC12NC(Cc3ccccc31)c1ccccc12 (stereo not drawn)
inactive: all assays above

CC(C)(C)c1o[nH]c(=O)c1CC(N)C(=O)O (stereo not drawn)
inactive: all assays above

Clc1cc(I)cc(Cl)c1NC1=NCCN1
inactive: all assays above

CC(Cc1ccc(OCC(=O)O)cc1)NCC(O)c1cccc(Cl)c1 (stereo not drawn)
inactive: all assays above

Cc1[nH]c2ccc(O)cc2c1CCN
inactive: all assays above

C[N+]1(C)CCOC(O)(c2ccc(-c3ccc(C4(O)C[N+](C)(C)CCO4)cc3)cc2)C1 (stereo not drawn)
inactive: all assays above

CCCN(CCC)C1CCc2cccc(O)c2C1 (stereo not drawn)
inactive: all assays above

CCCN1CC[C@@H]2c3cc(O)ccc3CC[C@@H]21
inactive: all assays above

CCCN(CCC)CCc1ccc(O)c(O)c1
inactive: all assays above

Clc1ccc(N2CC3CCC(C2)N3)nn1
inactive: all assays above

C[N+](C)(C)CCOC(=O)CBr
inactive: all assays above

N#CCCN
inactive: all assays above

CP(=O)(O)C1=CCNCC1
inactive: all assays above

O=C1CC[C@@]2(O)C3Cc4ccc(O)c5c4C2(CCN3CC2CC2)[C@H]1O5 (stereo partly drawn)
inactive: all assays above

NCCc1c[nH]c2ccc(C(N)=O)cc12
inactive: all assays above

CC(N)Cc1c[nH]c2ccc(OCc3cccs3)cc12 (stereo not drawn)
inactive: all assays above

NNC(N)=O
inactive: all assays above

NC(CCCCCP(=O)(O)O)C(=O)O (stereo not drawn)
inactive: all assays above

Cc1cc([C@@H]2CCCN2C)on1
inactive: all assays above
